Test results published in PMC4336329 (PLoS ONE, 2015).
Screen size: about 310,000 compounds; about 2,200 (0.71%) showed an effect of 50% or more. The effect is printed as a negative number. Shown is part of a subset that was picked to be rich in strong results.

biological target: human ether-à-go-go-related gene (hERG) potassium channel (human, UniProt Q12809); assay: primary screen, population patch clamp on CHO cells stably expressing hERG; higher = less effect of the substance
Sequence (Q12809 whole entry, looked up): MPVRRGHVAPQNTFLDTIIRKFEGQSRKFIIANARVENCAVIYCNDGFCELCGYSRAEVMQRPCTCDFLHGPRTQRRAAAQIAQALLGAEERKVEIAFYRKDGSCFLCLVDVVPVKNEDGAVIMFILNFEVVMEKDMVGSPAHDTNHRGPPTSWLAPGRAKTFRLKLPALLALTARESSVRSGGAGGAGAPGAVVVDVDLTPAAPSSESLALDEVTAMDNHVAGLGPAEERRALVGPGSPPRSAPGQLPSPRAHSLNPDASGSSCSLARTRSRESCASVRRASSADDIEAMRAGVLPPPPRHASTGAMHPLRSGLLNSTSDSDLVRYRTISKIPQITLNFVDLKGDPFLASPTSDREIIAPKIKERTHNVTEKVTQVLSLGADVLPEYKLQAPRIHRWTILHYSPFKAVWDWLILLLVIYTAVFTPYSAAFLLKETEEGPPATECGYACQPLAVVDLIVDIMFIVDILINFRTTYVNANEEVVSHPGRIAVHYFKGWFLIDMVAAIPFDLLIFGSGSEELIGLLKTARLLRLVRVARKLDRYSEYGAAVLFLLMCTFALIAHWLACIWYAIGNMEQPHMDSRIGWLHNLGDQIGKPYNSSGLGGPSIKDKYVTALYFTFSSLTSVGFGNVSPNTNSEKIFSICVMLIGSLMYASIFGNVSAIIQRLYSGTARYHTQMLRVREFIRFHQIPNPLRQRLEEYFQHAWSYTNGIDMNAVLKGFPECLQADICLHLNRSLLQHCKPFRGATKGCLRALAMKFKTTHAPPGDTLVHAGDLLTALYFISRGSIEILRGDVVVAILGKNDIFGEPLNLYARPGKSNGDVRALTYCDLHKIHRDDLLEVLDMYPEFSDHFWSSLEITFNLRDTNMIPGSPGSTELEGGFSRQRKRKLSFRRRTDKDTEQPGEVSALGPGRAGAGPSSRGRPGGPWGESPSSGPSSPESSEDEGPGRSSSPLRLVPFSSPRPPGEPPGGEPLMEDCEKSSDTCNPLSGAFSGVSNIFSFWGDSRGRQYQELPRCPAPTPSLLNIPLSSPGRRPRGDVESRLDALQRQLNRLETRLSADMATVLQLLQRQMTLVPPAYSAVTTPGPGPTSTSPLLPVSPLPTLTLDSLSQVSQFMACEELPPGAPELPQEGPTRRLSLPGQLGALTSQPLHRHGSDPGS

SMILES | hERG current change (%, negative = inhibition) at 1uM [%]
COc1ccc(-c2nc(-c3ccc4c(c3)OCO4)[nH]c2-c2ccc(OC)cc2)cc1 | 14.7
O=C(CN1CCN(C(=O)c2ccccc2)CC1)Nc1ccc(Br)cn1 | -72.1
COc1ccc(CN2CCCC(CNC(=O)c3ccc(F)cc3)C2)c(F)c1 (stereo not drawn) | -50.4
CCN1CCN(c2oc(COc3ccc(-c4ccccc4)cc3)nc2C#N)CC1 | 10.1
CN1CCN(C(=O)c2cc3ccccc3oc2=O)CC1 | 8.34
Cc1ccc(OCC(=O)Nc2ccc3c(c2)nc(CCN2CCCCC2)n3C)cc1 | -60
Cc1ccccc1C(=O)c1cccn1CC(=O)NCCCN1CCc2ccccc2C1 | -70
O=C(CCN1CCOCC1)Nc1ccc2c(c1)CCC2 | 3.78
Cc1nn(CC(=O)c2cccc(Cl)c2)c(C)c1[N+](=O)[O-] | 6.41
COc1ccc(CN2CCCC(C(=O)c3cccc(Cl)c3)C2)cc1 (stereo not drawn) | -7.39
O=C(Nc1nc(-c2nc3ccccc3s2)cs1)C1COc2ccccc2O1 (stereo not drawn) | 13.3
Cc1ccc(-c2nn(-c3ccccc3)cc2C(=O)NCC2CCCO2)cc1 (stereo not drawn) | 1.49
O=C(NC1(C(F)(F)F)NC(=O)N(Cc2cccnc2)C1=O)c1ccncc1 (stereo not drawn) | 18.1
COC(=O)/C(=C1/Oc2cc(C)oc(=O)c2S1)C(F)(F)F | 13.6
CCc1ccc(CN2CCC(n3nccc3NC(=O)c3cccc(F)c3)CC2)cc1 | -78.3
COC(=O)c1nc[nH]c1C(=O)OC | 18.4
Br.CCc1ccc(C2=CSC3=NCCN23)cc1 | 1.72
Cc1c(CCC(=O)N2CCC[C@H]2C(=O)O)c(=O)oc2c(C)c3oc4c(c3cc12)CCCC4 | 21.1
N=c1c(C(=O)NCc2ccco2)cc2c(=O)n3ccccc3nc2n1CC1CCCO1 (stereo not drawn) | -84.3
CC(=O)c1coc2ccc(OCC(=O)O)cc12 | -0.294
N#Cc1ccccc1OCC(=O)N1N=C(c2cccs2)CC1c1ccco1 (stereo not drawn) | -1.57

SMILES | hERG current change (%, negative = inhibition) at 1uM [%]
Cc1ccc(NC(=O)COC(=O)Cn2cnc3c2c(=O)n(C)c(=O)n3C)c(Cl)c1 | 13.3
CCOC(=O)c1c(CN(CC)CC)oc2cc(Br)c(O)cc12 | -59.5
Cc1ccc(NC(=O)CCC(=O)c2ccc(Br)cc2)cc1 | 10.9
COc1ccc(-n2ncc3c2CC(C)(C)CC3NC(=O)CCn2cncn2)cc1 (stereo not drawn) | -5.06
CCN(Cc1ccccc1)CC(O)COC(c1ccc(OC)cc1)c1ccc(OC)cc1 (stereo not drawn) | -32.9
Cc1ccccc1OCC(=O)N1CCC2(CC1)CC(=O)c1ccccc1O2 | -10.3
CC(C)n1c(N2CCN(C(=O)c3cccs3)CC2)nc2ccccc21 | -26.9
COc1ccccc1NC(=O)N1CCCC1C(=O)Nc1ccc2c(c1)OCO2 (stereo not drawn) | 2.76
O=C(NCCN1CCCCC1)c1cc(OCC(F)(F)F)ccc1OCC(F)(F)F | -17.2
Cc1ccc2cc(CCNC(=O)c3ccc(S(=O)(=O)N4CCOCC4)cc3)c(=O)[nH]c2c1C | 11.8
OC1CCC(NC(=S)Nc2ccc(SC(F)F)cc2)CC1 (stereo not drawn) | 6.06
CCC1(C)Cc2ccccc2-c2nc3n(c(=O)c21)CCS3 (stereo not drawn) | 12
Cc1nc2ccccc2c2oc(C(=O)N3CCN(C(=O)c4ccco4)CC3)cc12 | -23.2
CCNc1nc(N)nc(Oc2ccc(OCCOc3ccccc3)nn2)n1 | 8.36
O=C(CSC1=NS(=O)(=O)c2cc(F)ccc2N1)Nc1cccc(F)c1 | 2.39
Cc1nc2sccn2c(=O)c1S(=O)(=O)NCc1ccccc1 | 9.92
Clc1ccc2c(c1)C(c1ccccc1Cl)=NCc1nnc(Br)n1-2.c1ccccc1 | 2.57
O=C(C1CC(=O)N(c2ccc(F)cc2)C1)N1CCN(c2ccccc2)CC1 (stereo not drawn) | -13.6
O=c1[nH]c(=O)n(CCc2ccc(F)cc2)c(O)c1/C=N/N1CCCCC1 | 11.7
COc1ccc(-c2c[n+]3c4n2CCCCC4=C(c2ccccc2)C3)cc1.[Br-] | -74.7
CN(C)CCNC(=O)/C(=C/c1ccc(-c2cccc([N+](=O)[O-])c2)o1)NC(=O)c1ccccc1 | -37.2

SMILES | hERG current change (%, negative = inhibition) at 1uM [%]
CC(C)CCn1c(CN2CCN(Cc3ccccc3)CC2)nc2c1c(=O)[nH]c(=O)n2C | -2.51
CC1CCN(CCc2nc3cc(NC(=O)COc4ccc([N+](=O)[O-])cc4)ccc3n2C)CC1 | -2.45
CCN(CC)CCCNC(=O)c1sc2nc(-c3ccc(F)cc3)cn2c1C | -55.5
Cc1cccc(NC(=O)CN2CCN(C(=O)c3cccc(-n4cnnn4)c3)CC2)c1C | -11.9
COc1ccc(C(=O)N2CCN(C3CCN(Cc4ccccc4)CC3)CC2)cc1OC | -14.5
O=C(CNS(=O)(=O)c1ccc(Br)s1)NCCc1ccc(Cl)cc1 | 16.1
COc1ccc(/C=C/C(=O)Oc2ccc(C)cc2)cc1 | 1.29
CCCCn1c(=N)n(CC(O)COc2cccc(C)c2)c2ccccc21.Cl (stereo not drawn) | -59.8
O=c1ccc2cc3c([nH]c4ccc(Br)cc43)oc-2c1O | 4.16
C=CCc1ccc(OCC(O)CN2CCCCC2)c(OC)c1 (stereo not drawn) | -16.5
CN(CCNC(=O)C1CCC(=O)N(Cc2ccc(Cl)cc2)C1)CCc1ccccc1 (stereo not drawn) | -50.5
Cc1ccc(Cl)c(OCC(=O)NC2CCN(Cc3ccccc3)CC2)c1 | -93.9
COCc1ccc(C(=O)N(C)CC2CCCN(CCc3ccc(Cl)cc3)C2)o1 (stereo not drawn) | -65.1
CCn1ccnc1CN1CCC(n2nccc2NC(=O)CCc2ccccc2)CC1 | 15.9
Cc1c(C(=O)O)c(C(=O)O)nc2ccc(N3CCOCC3)cc12 | 10.3
CCCn1c(SCC(=O)N2CCN(c3ccccc3)CC2)nc2ccccc2c1=O | -4.8
CC(C)(C)c1ccc(OCCCC(=O)N2CCOCC2)cc1 | -2.13
O=c1cc(CO)oc(CN2CCCC2)c1O | -2.54
Cc1cc(Cl)c(OCCCNC2CCCC2)c(Br)c1.O=C(O)C(=O)O | -6.84
Fc1cccc(Cc2noc(CN3CCN(C4CCc5ccccc5C4)CC3)n2)c1 (stereo not drawn) | -67.5
Cc1ccc(CN2CCN(Cc3cccc(-n4cccn4)c3)CC2CCO)cc1 (stereo not drawn) | -80.1

SMILES | hERG current change (%, negative = inhibition) at 1uM [%]
Cc1cc(S(=O)(=O)Nc2ccc(C(=O)NCC3(N(C)C)CCCCC3)cc2)ccc1F | -7.71
CCOC(=O)c1sc2ncnc(N3CCN(CC)CC3)c2c1C | -9.54
O=c1c2[nH]c3ccc(F)cc3c2ncn1CC1CCCO1 (stereo not drawn) | 4.81
CCCCc1ccc(NC(=O)C(=O)NCCN2CCN(C(=O)c3ccc([N+](=O)[O-])cc3)CC2)cc1 | 0.387
Cc1ccccc1-c1ccc(/C=C2/SC(N3CCOCC3)=NC2=O)o1 | -3.7
Br.O=C(CN1CCCCC1CO)c1ccc(OC(F)F)cc1 (stereo not drawn) | -21.3
COc1ccc(CCn2c(=N)c(C(=O)NCC3CCCO3)cc3c(=O)n4cccc(C)c4nc32)cc1 (stereo not drawn) | -88.1
c1ccc(-n2c(-c3ccco3)nnc2-c2ccco2)cc1 | 5.9
COc1ccc(CN2CCC(Oc3cc(C(=O)NC4CC4)ccc3OC)CC2)c(O)c1 | -87.5
CC(=O)N=c1c(C#N)cc2c(=O)n3cccc(C)c3nc2n1CCCOC(C)C | -13.3
CS(=O)(=O)c1ccc(S(=O)(=O)N2CCC(CO)(CCCc3ccccc3)CC2)cc1 | 4.47
O=C(NC(Cc1c[nH]c2ccccc12)C(=O)N1CCOCC1)c1cccs1 (stereo not drawn) | 11.2
Cc1oc(-c2cccc(Cl)c2)nc1CN1CCC(C(=O)NC2CC2)CC1 | 14.6
Cc1ccc(OCC(O)Cn2c(=N)n(CCN3CCOCC3)c3ccccc32)cc1.Cl (stereo not drawn) | -9.7
COc1ccc(OC)c(C(=O)CSc2nnc(Cc3cccs3)n2CCc2ccccc2)c1 | -6.84
Cc1ccc(OCC(=O)NC2CCS(=O)(=O)C2)cc1 (stereo not drawn) | 4.41
Cc1nc2nc(SCC(=O)N3CCOCC3)nn2c(C)c1Cc1c(F)cccc1Cl | 3.11
COc1ccc(Cc2noc(CN3CCCN(C4Cc5ccccc5C4)CC3)n2)cc1OC | -44.4
COc1ccc(N2CCN(CCC(=O)c3ccc4ccccc4c3)CC2)cc1 | 11.4
CCCn1c(=N)n(CCOc2ccc(OC)cc2)c2ccccc21 | -22
CCOCCCNC(c1ccccc1)c1ccncc1 (stereo not drawn) | 15.3
